Experimental data from PubChem BioAssay (NCATS).
Results filed as inconclusive are left out. Active and inactive are the calls of the source. Calls follow the shape of the dose curve; as a rule, active = well fitted cell-killing curve with a large enough effect; inconclusive = small, poorly fitted or top-dose-only effect, or effect the other way; inactive = flat fitted curve, though single readings scatter.

Tests used:
Test in all cases: Primary qHTS to identify gynecologic anti-cancer compounds using libraries of approved drugs and bioactive compounds (AID 1345084); also: nearly all actives have a fitted effect of over 55% in size
C33A = details: Gynecologic cancer cell panel viability, ATPlite luminescence, 48 h; series mostly up to 57.5 µM
Outline: (§1)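 Five-point cytotoxicity, 48 h drug exposure at 37 C, 5% CO2, on cells seeded 16 h beforehand. ATP content read by ATPlite luminescence.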

CAOV3 = details: Gynecologic cancer cell panel viability, ATPlite luminescence, 48 h; series mostly up to 57.5 µM
Outline: as §1

CASKI = details: Gynecologic cancer cell panel viability, ATPlite luminescence, 48 h; series mostly up to 57.5 µM
Outline: as §1

Es-2 = details: Gynecologic cancer cell panel viability, ATPlite luminescence, 48 h; series mostly up to 57.5 µM
Outline: as §1

HeLa = details: Gynecologic cancer cell panel viability, ATPlite luminescence, 48 h; series mostly up to 57.5 µM
Outline: as §1

Hek293T = details: Gynecologic cancer cell panel viability, ATPlite luminescence, 48 h, control line for the selectivity index; series mostly up to 57.5 µM
Outline: as §1

JEG-3 = details: Gynecologic cancer cell panel viability, ATPlite luminescence, 48 h; series mostly up to 57.5 µM
Outline: as §1

OV90 = details: Gynecologic cancer cell panel viability, ATPlite luminescence, 48 h; series mostly up to 57.5 µM
Outline: as §1

PA-1 = details: Gynecologic cancer cell panel viability, ATPlite luminescence, 48 h; series mostly up to 57.5 µM
Outline: as §1

SKOV3 = details: Gynecologic cancer cell panel viability, ATPlite luminescence, 48 h; series mostly up to 57.5 µM
Outline: as §1

Tov-21-G = details: Gynecologic cancer cell panel viability, ATPlite luminescence, 48 h; series mostly up to 57.5 µM
Outline: as §1

Tov112D = details: Gynecologic cancer cell panel viability, ATPlite luminescence, 48 h; series mostly up to 57.5 µM
Outline: as §1

Measured: Potency

CC(=O)OCC1(O)CCC2C(COC3OC(CO)C(O)C(O)C3OC(=O)/C=C/c3ccc(O)cc3)=COC(OC(=O)CC(C)C)C21 (configuration not stated)
inactive: all assays above

C[C@@]12C[C@]3(O)O[C@H](O1)[C@]1(COC(=O)c4ccccc4)[C@H]3C[C@@]12O[C@@H]1O[C@H](CO)[C@@H](O)[C@H](O)[C@H]1O
inactive: all assays above

C/C=C/C=C/[C@@H]1O[C@](O)([C@H](CC)C(=O)NC/C=C/C=C(\C)[C@@H](OC)[C@@H](C)C2OC(/C=C/C=C/C=C(\C)C(=O)c3c(O)cc[nH]c3=O)[C@H](O)[C@@H]2O)[C@H](O)[C@H](O)C1(C)C (some centres not stated)
inactive: all assays above

C=C(C(=O)O)C1CCC2(C)CCCC(C)(O)C2C1 (configuration not stated)
inactive: all assays above

CC(=O)O[C@]1(C(C)=O)CC[C@H]2[C@@H]3C[C@H](C)C4=CC(=O)C=C[C@]4(C)[C@@]3(F)[C@@H](O)C[C@@]21C
inactive: all assays above

COc1cccc2cc3c(c(O[C@@H]4O[C@H](CO[C@@H]5O[C@H](CO)[C@@H](O)[C@H](O)[C@H]5O)[C@@H](O)[C@H](O)[C@H]4O)c12)C(C)OC3=O (some centres not stated)
inactive: all assays above
